The results in this text go back to PubChem BioAssay (Tox21).

Records with an inconclusive call do not appear. Values without a mark were called inactive. The source made the active and inactive calls. Unless noted, the call rests on the fitted dose curve; in most records, active means well fitted curve in the direction sought with a large enough effect in the repeat runs; inconclusive means weak or mixed curves; inactive means no such curve, though single readings can be large; an effect the other way counts as inactive or inconclusive.

Test [1] addresses Nuclear receptor ROR-gamma (Homo sapiens) (UniProt P51449). Description: qHTS assay to identify small molecule antagonists of the retinoid-related orphan receptor gamma (ROR-gamma) signaling pathway (AID 1159521; further: nearly all actives have a fitted effect of over 50% in size; further: potency means the concentration at half of the fitted maximal effect). Particulars: Tet-on RORgamma CHO cells, RORE-luciferase, 16 h; series mostly up to 92.4 µM. The method, boiled down:
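Readout: ONE-Glo luciferase luminescence, 30 min at room temperature. System: Tet-on RORγ CHO, RORE-LUC. Sequence: compound 2 h, doxycycline 1 uM final, 16 h at 37 C.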
(qHTS replaces the single test concentration by a dilution series.)

The nature of test [2]: qHTS assay to identify small molecule agonists of the AP-1 signaling pathway - cell viability counter screen (AID 1159525; calls by dose curve; further: nearly all actives have a fitted effect of over 55% in size; further: potency means the concentration at half of the fitted maximal effect). To be noted: ME-180 (cervical carcinoma) AP-1-bla cells viability, ATP luminescence, 5 h; series mostly up to 76.8 µM. In a few lines:
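Same-well cytotoxicity counter screen of the Tox21 10K library in ME-180 cells. The readout is ATP-dependent luminescence after 5 h compound treatment. Data are normalised to DMSO and tetra n-octyl ammonium bromide controls.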

The nature of test [3]: qHTS assay to identify small molecule antagonists of the retinoid acid receptor (RAR) signaling pathway - cell viability counter screen (AID 1159551). Further: nearly all actives have a fitted effect of over 35% in size. Particulars: C3RL4 cells viability, ATP luminescence (CellTiter-Glo), 6 h; series mostly up to 92.4 µM. In a few lines: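 Cytotoxicity counter screen: ATP content quantified by CellTiter-Glo luminescence in C3RL4 cells treated 6 hr at 37 C with compound and retinol (1 uM final). Cells plated at 1,000/well and cultured overnight before dosing.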

Test [4] is described as follows: qHTS assay to identify small molecule antagonists of the retinoic acid receptor (RAR) signaling pathway (AID 1159552; further: nearly all actives have a fitted effect of over 50% in size; further: potency means the concentration at half of the fitted maximal effect). To be noted: C3RL4 RARE luciferase reporter, retinol-stimulated, 6 h; series mostly up to 92.4 µM. The method, boiled down:
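Overnight-plated C3RL4 reporter cells get compound, then retinol to 1 uM final; plates sit 6 hr at 37 C, 5% CO2. A luciferase reagent is added and light output recorded after 30 min at room temperature.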

The nature of test [5]: qHTS assay to identify small molecule antagonists of the estrogen related receptor (ERR) signaling pathway from Tox21 library - cell viability counter screen (AID 1224834). Further: nearly all actives have a fitted effect of over 30% in size. Further: potency means the concentration at half of the fitted maximal effect. To be noted: ERR reporter cells viability, CellTiter-Fluor, 17.5 h; series mostly up to 92.4 µM. In a few lines: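 CellTiter-Fluor fluorescence, read after 30 min at 37 C, measures viability of ERR cells. Cells plated at 2,000/well and incubated 6 h before pin-tool compound addition, then exposed 17.5 hours at 37 C.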

In test [6] the target is Luciferin 4-monooxygenase (Photinus pyralis) (UniProt P08659). Description: qHTS assay to identify small molecule inhibitors of firefly luciferase (AID 1224835). Further: nearly all actives have a fitted effect of over 25% in size. Further: potency means the concentration at half of the fitted maximal effect. Particulars: purified P. pyralis luciferase, luminescence inhibition; series mostly up to 115 µM. The method, boiled down: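 Biochemical qHTS: compounds run as interplate titrations against purified firefly enzyme, with D-luciferin and ATP each at its KM concentration. Light output recorded by CCD imaging.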

Test [7] in a line: qHTS assay to identify small molecule agonists of the constitutive androstane receptor (CAR) signaling pathway - cell viability counter screen (AID 1224836). Further: nearly all actives have a fitted effect of over 45% in size. Particulars: HepG2-CYP2B6-hCAR viability, CellTiter-Fluor, 23 h, PK11195 added to every well; series mostly up to 92.4 µM. In a few lines:
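Fluorescence from CellTiter-Fluor indicates live cells after 23 h exposure. The human hepatoma line expresses hCAR and a CYP2B6-2.2kb reporter. Incubation medium contains 0.75 uM PK11195 (final).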

Test [8] can be described thus: qHTS assay to identify small molecule antagonists of the constitutive androstane receptor (CAR) signaling pathway - cell viability counter screen (AID 1224837). Further: nearly all actives have a fitted effect of over 45% in size. To be noted: HepG2-CYP2B6-hCAR viability, CellTiter-Fluor, 23 h, co-treated with 50 nM CITCO; series mostly up to 92.4 µM. In a few lines:
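Cytotoxicity counter-screen: CellTiter-Fluor fluorescence after 23 h compound exposure (15-point qHTS) in double-stable HepG2-CYP2B6-hCAR cells, with 50 nM CITCO added.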

Test [9] concerns the target Nuclear receptor subfamily 1 group I member 3 (Homo sapiens) (UniProt Q14994). In words: qHTS assay to identify small molecule agonists of the constitutive androstane receptor (CAR) signaling pathway (AID 1224839). Further: nearly all actives have a fitted effect of over 15% in size. Further: potency means the concentration at half of the fitted maximal effect. To be noted: HepG2 hCAR CYP2B6-luciferase, agonist mode, 24 h; series mostly up to 92.4 µM. In a few lines: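 Stable hCAR/CYP2B6-2.2kb HepG2 line in DMEM with 10% FBS; compounds (15 concentrations) and 0.75 uM PK11195 final, 24 h at 37 C/5% CO2, then ONE-Glo luminescence after 30 min.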

The nature of test [10]: qHTS assay to identify small molecule agonists of the RXR signaling pathway - cell viability counter screen (AID 1159529). Further: nearly all actives have a fitted effect of over 50% in size. Further: potency means the concentration at half of the fitted maximal effect. To be noted: RXR-alpha-bla HEK293T viability, CellTiter-Glo, 16 h; series mostly up to 76.8 µM. In a few lines: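 Tox21 10K compounds were tested for cytotoxicity against GeneBLAzer RXR-alpha HEK 293T cells grown in 2% charcoal-stripped FBS. Exposure lasted 16 hr at 37 C, 5% CO2; viability read by CellTiter-Glo luminescence.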

Test [11] has as its target Nuclear receptor subfamily 1 group I member 3 (Homo sapiens) (UniProt Q14994). In words: qHTS assay to identify small molecule antagonists of the constitutive androstane receptor (CAR) signaling pathway (AID 1224838).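 Further: HepG2 cells stably expressing hCAR with CYP2B6 luciferase reporter stimulated by CITCO; nearly all actives have a fitted effect of over 40% in size.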 To be noted: HepG2-CYP2B6-hCAR luciferase, CITCO-stimulated, 24 h; series mostly up to 92.4 µM. The method, boiled down: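 Antagonism measured as luciferase signal (ONE-Glo, 30 min, room temperature) in CAR-stimulated cells: HepG2-CYP2B6-hCAR double-stable line exposed 24 hr at 37 C to compound in a 15-point series plus 50 nM CITCO.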

Test [12] addresses Retinoic acid receptor RXR-alpha (Homo sapiens) (UniProt P19793). In words: qHTS assay to identify small molecule agonists of the RXR signaling pathway (AID 1159527; calls by dose curve; further: nearly all actives have a fitted effect of over 35% in size). To be noted: HEK293T RXRa-UAS-bla, beta-lactamase ratio, 16 h; series mostly up to 76.8 µM. In a few lines:
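Reporter activation is measured as beta-lactamase activity via FRET substrate cleavage (emission 460/530 nm) in HEK 293T cells expressing an RXR-alpha-driven bla construct, following 16 hr compound exposure at 37 C.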

The nature of test [13]: qHTS assay to identify small molecule agonists of the retinoic acid receptor (RAR) signaling pathway (AID 1159553). To be noted: C3RL4 RARE luciferase reporter, agonist, 6 h; series mostly up to 73.3 µM. The method, boiled down:
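Luminescence was measured 30 min after luciferase reagent addition at room temperature. Before that, C3RL4 reporter cells (1,000 per well, plated overnight) were treated with compound for 6 hr at 37 C and 5% CO2.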

Test [14] in a line: qHTS assay to identify small molecule antagonists of the estrogen related receptor (ERR) signaling pathway - cell viability counter screen (AID 1224818). To be noted: ERR reporter cell line viability counter screen; series mostly up to 46.1 µM. In a few lines: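 Cytotoxicity counter screen: fluorescence from CellTiter-Fluor, added after 17.5 h compound exposure at 37 C and read 30 min later. ERR cell line seeded at 2,000 cells/well, preincubated 6 h before dosing.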

A short description of test [15]: qHTS assay to identify small molecule antagonists of the estrogen related receptor (ERR) signaling pathway (AID 1224819;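 further: luminescence from an ERR-driven luciferase reporter measured with One-Glo reagent; nearly all actives have a fitted effect of over 50% in size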). To be noted: ERR reporter cell line, luciferase inhibition; series mostly up to 46.1 µM. The method, boiled down: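 LOPAC library screened for antagonism as reduced One-Glo luminescence in ERR reporter cells (2,000/well). Compounds were added after 6 h pre-incubation and left 18 h at 37C; reading followed a 30 min room-temperature reagent step.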

Test [16] in a line: qHTS assay to identify small molecule agonists of the estrogen related receptor (ERR) signaling pathway (AID 1224820). To be noted: ERR reporter cell line, luciferase agonist mode; series mostly up to 46.1 µM. In a few lines:
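Following a 6 h settling period, 2,000 ERR cells per well receive DMSO-dissolved compounds by pin tool and incubate 18 h at 37 C; agonist activity is scored from One-Glo luminescence read 30 min post-addition.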

In test [17] the test system is estrogen-related receptor alpha (ERRalpha) with PGC-1alpha coactivator, human. In words: qHTS assay to identify small molecule antagonists of the estrogen related receptor signaling pathway with the pleiotropic PPARgamma coactivator (PGC) (AID 1224821; calls by dose curve). To be noted: ERR/PGC reporter cell line, luciferase, antagonist mode; series mostly up to 46.1 µM. In a few lines: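 Screening used NTP's PGC/ERR cells, dosed via pin tool with compound in DMSO alongside positive and negative controls. After 18 h at 37 C, One-Glo reagent sat 30 min at room temperature before luminescence detection.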

A short description of test [18]: qHTS assay to identify small molecule antagonists of the estrogen related receptor signaling pathway with the pleiotropic PPARgamma coactivator (PGC) cell viability counter screen (AID 1224822). To be noted: ERR/PGC reporter cell line viability counter screen; series mostly up to 46.1 µM. The method, boiled down:
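Viability counter-screen read by fluorescence intensity after 30 min with CellTiter-Fluor at 37 C; PGC/ERR reporter cells were exposed to compounds for 17.5 h at 37 C following a 6 h preincubation.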

Test [19] can be described thus: qHTS assay to identify small molecule agonists of the estrogen related receptor signaling pathway with the pleiotropic PPARgamma coactivator (PGC) (AID 1224823). Particulars: ERR/PGC reporter cell line, luciferase agonist mode; series mostly up to 46.1 µM. The method, boiled down: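 In this quantitative high-throughput screen, an 18 h, 37 C treatment of PGC/ERR cells with compounds in DMSO preceded a One-Glo luminescence read taken after 30 min at room temperature.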

Chain of Nuclear receptor subfamily 1 group I member 3 (Homo sapiens) (Q14994 whole entry, looked up): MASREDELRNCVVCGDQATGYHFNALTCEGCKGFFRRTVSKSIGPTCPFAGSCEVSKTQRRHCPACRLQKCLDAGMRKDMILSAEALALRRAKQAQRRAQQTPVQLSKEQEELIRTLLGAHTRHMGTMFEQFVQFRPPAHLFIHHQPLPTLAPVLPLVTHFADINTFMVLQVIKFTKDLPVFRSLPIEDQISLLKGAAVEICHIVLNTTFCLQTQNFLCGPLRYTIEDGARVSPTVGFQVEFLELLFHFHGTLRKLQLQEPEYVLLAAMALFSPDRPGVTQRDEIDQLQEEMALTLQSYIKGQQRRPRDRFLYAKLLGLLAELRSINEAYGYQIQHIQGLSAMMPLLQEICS
Chain of Luciferin 4-monooxygenase (Photinus pyralis) (P08659 whole entry, looked up): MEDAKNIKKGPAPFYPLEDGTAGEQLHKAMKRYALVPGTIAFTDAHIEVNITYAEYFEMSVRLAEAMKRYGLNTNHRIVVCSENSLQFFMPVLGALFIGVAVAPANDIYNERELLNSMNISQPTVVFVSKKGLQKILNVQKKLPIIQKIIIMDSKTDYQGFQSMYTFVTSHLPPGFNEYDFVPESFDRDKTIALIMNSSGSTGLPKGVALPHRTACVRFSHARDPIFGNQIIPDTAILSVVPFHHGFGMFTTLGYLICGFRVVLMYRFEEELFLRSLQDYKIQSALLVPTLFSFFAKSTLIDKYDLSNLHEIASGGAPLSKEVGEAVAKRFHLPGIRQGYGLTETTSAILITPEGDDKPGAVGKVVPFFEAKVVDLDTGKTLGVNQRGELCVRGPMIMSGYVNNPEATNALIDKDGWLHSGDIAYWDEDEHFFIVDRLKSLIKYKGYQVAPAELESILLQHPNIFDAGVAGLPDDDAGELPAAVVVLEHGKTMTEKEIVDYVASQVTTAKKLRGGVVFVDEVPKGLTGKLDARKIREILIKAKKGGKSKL
Chain of Retinoic acid receptor RXR-alpha (Homo sapiens) (P19793 whole entry, looked up): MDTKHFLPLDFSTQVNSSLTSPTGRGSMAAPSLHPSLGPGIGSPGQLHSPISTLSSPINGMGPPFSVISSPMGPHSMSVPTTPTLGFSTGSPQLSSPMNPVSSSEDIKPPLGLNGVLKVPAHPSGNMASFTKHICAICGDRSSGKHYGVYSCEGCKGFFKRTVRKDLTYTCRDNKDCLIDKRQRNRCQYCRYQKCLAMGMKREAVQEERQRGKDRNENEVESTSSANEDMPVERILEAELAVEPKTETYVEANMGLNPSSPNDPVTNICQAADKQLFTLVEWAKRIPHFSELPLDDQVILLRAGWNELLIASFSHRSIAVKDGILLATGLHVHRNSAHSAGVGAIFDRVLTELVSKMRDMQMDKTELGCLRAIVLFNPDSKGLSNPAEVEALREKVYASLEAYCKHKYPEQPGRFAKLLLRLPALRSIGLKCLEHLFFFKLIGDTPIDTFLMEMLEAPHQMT

In the case of `CCCCCCCCCCCC(=O)Cl`, the Potency entry in test [1], in [2], in test [3], in test [4], in test [5] and in [7] was “inactive” in each case. Further, the Potency entry in test [8] and in test [9] was “inactive” each time. For the same compound, the Potency in test [6] was 39.9 µM (active).

Turning to `CCOC=C(C(=O)OCC)C(=O)OCC`, the Potency entry in test [1], in test [2], in test [10], in [3], in [4] and in test [5] was “inactive” in each case. For the same compound, the Potency result in test [6], in test [7], in [8] and in test [9] was “inactive” in each case.

As for `Cc1c(Cl)c(=O)oc2cc(O)ccc12`, the Potency result in test [1], in [2], in test [10], in [3], in [6] and in [11] was “inactive” each time.

Consider `C=C1C(CCl)(CCl)C2(Cl)C(Cl)C(Cl)C1(Cl)C2(Cl)Cl` (stereo not drawn), for which the Potency in test [1] was 48 µM (active); in test [2], 43.1 µM (active); in [10] it was 24.3 µM (active); in test [9], 8.53 µM (active). Further, the Potency entry in test [3], in test [6], in test [7], in [8] and in test [11] was “inactive” in each case.

For `CC(O)(c1ccc(Cl)cc1)c1ccc(Cl)cc1`, the Potency entry in test [1], in test [6], in [7], in test [8] and in [11] was “inactive” each time. For the same compound, the Potency in test [2] is 54.9 µM (active); in [10] it was 38.9 µM (active); in [4], 61.1 µM (active); in test [5], 61.1 µM (active); in test [9] it was 15.4 µM (active).

Consider `CCc1c(C)cc(N)c(CC)c1N`, for which the Potency entry in [1], in [2], in test [12], in test [10], in [3] and in test [5] was “inactive” throughout. The Potency entry in [6], in [7] and in test [8] was “inactive” in each case.

`CCCCCCCCCCCCCCCCC(C(=O)O)C(O)(CC(=O)O)C(=O)O` (stereo not drawn): the Potency entry in test [1], in test [3], in test [4], in test [13], in [5] and in test [6] was “inactive” throughout. The Potency result in test [7], in [8] and in test [9] was “inactive” in each case. The Potency in test [2] is 21.3 µM (active); in test [10], 19 µM (active).

`COCCC(=O)OC`: the Potency result in test [1], in test [2], in test [12], in [10], in test [3] and in [4] was “inactive” in each case. In addition, the Potency entry in [5], in test [6], in test [7], in test [8], in test [11] and in [9] was “inactive” in each case.

With `Nc1ccc2c(S(=O)(=O)O)cccc2c1S(=O)(=O)O`, the Potency entry in [1], in test [2], in test [10], in [3], in [4] and in [5] was “inactive” each time. For the same compound, the Potency result in [6] and in test [8] was “inactive” each time.

`CC(C)=NNC(N)=S`: the Potency result in [1], in test [2], in test [10], in test [3], in test [5] and in test [6] was “inactive” throughout. Also, the Potency entry in test [7] and in test [8] was “inactive” each time.

For the compound `c1ccc2occc2c1`, the Potency result in test [1], in [2], in test [10], in test [3], in test [14] and in [15] was “inactive” throughout. For the same compound, the Potency result in test [16], in [17], in [18], in test [19], in test [5] and in test [6] was “inactive” in each case. Further, the Potency result in test [7], in [8], in test [11] and in test [9] was “inactive” throughout.
